Screening data (PubChem)
Sampled rows, rich in hits. Any-hit rate of the full collection: about 9.5%.
Pf growth 48h = P. falciparum growth inhibition at 48 hours (one generation); P. falciparum luciferase growth in erythrocytes, 48 h; Potency, µM (doses to about 28.7 µM), for the others: at the highest dose activity change, negative = inhibition, most hits filed as inhibitors; actives 5.9% (n = 310,000); note: % is set by controls: 0 for no effect and ±100 for the full control effect
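Parasite viability was followed by luminescence of a genomically integrated firefly luciferase. Cultures held 0.1% parasitemia at 2% hematocrit (final), incubated under 5% CO2 at 37 C.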
RE007 growth inh = less growth of the S. pombe RE007 Vpr strain | S. pombe RE007 Vpr strain, BacTiter-Glo ATP luminescence, 24 h | actives 0.21% (n = 360,000) | Potency, µM (doses to about 92.2 µM), without a hit: at the top dose activity change, negative = less growth, usual class: inhibitors; active = well fitted falling curve with a large enough effect; inconclusive = small, poorly fitted or top-dose-only effect; inactive = no such curve, though single readings can be large or run the other way; note: % is set by controls: 0 for no effect and ±100 for the full control effect; nearly all actives have a fitted effect of over 50% in size
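Fission yeast strain RE007, carrying one chromosomally integrated HIV-1 vpr copy, was seeded at OD 0.01 in PMG+AL medium with 23 nL pinned compound. After 24 h at 30 °C and 99% humidity, viability was read by BacTiter-Glo luminescence.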
NS1 inh = blocks influenza NS1 protein function; Potency, µM (titrated, usually from 46.1 µM), inactives show at the top dose activity, positive = more growth; actives 0.4% (n = 270,000); calls by dose curve; note: actives are rising curves; nearly all actives have a fitted effect of over 50% in size
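S. cerevisiae expressing influenza A NS1, grown in glucose, washed, then diluted 1:100 into pH 6.0 -URA galactose medium with 23 nl compound. Growth recovery read as OD600; NS1-free strain serves as control.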
SARS PLpro yeast = inhibitors of SARS-CoV papain-like protease in yeast. S. cerevisiae expressing SARS-CoV PLpro, growth rescue. Potency, µM (doses to about 32.9 µM), for inactives: top-dose activity, positive = growth rescue, usual class: activators. actives 0.19% (n = 330,000). AID 485353; calls by dose curve; note: 0% is about no effect; nearly all actives have a fitted effect of over 55% in size
Pf growth 96h = P. falciparum growth inhibition at 96 hours | P. falciparum luciferase reporter growth, 96 h | Potency, µM (series often up to 28.7 µM), for the others: top-dose activity change, negative = inhibition, actives largely listed as inhibitors | actives 6.9% (n = 320,000) | AID 504834; note: % is set by controls: 0 for no effect and ±100 for the full control effect
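P. falciparum expressing integrated firefly luciferase, in erythrocytes at 2% hematocrit, 0.05% parasitemia, incubated with compounds 96 h at 37 C, 5% CO2. Growth inhibition read as loss of luminescence; two-generation exposure targets delayed-death apicoplast inhibitors.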
An asterisk follows results filed as active. Unless noted, calls come from the whole dose curve; as a rule, active = well fitted inhibition curve with a large enough effect; inconclusive = small, poorly fitted or top-dose-only effect, or another doubt; inactive = no such curve, though single readings can be large or run the other way. Potency is the fitted concentration of half-maximal effect.

`O=[N+]([O-])c1ccc(OC(F)F)c(/C=N/n2cnnc2)c1` gave Pf growth 48h 36%, RE007 growth inh -5%, NS1 inh -4%, SARS PLpro yeast -1% and Pf growth 96h 0%.
O=c1c2c(-c3ccco3)csc2nc(SCc2cn3cccnc3n2)n1-c1ccccc1 was read as Pf growth 48h 7.4µM*, RE007 growth inh -11%, NS1 inh -1%, SARS PLpro yeast -2% and Pf growth 96h 9.3µM*.
Screening N#Cc1c(N2CCN(C(=O)c3ccccc3)CC2)nc(-c2ccccc2)c2c1CCCC2 returned RE007 growth inh 0%, NS1 inh 17%, SARS PLpro yeast 2% and Pf growth 96h 13µM*.
Cc1ccc(C(=O)NC(Cc2cccc(F)c2)C(=O)O)cc1 (configuration not stated) was read as RE007 growth inh 7% and SARS PLpro yeast -8%.
`O=C(Nc1nc2c(s1)CCCC2)c1cccc(S(=O)(=O)N2CCCc3ccccc32)c1` gave Pf growth 48h 9.3µM*, RE007 growth inh -1%, NS1 inh 27%, SARS PLpro yeast 6% and Pf growth 96h inconclusive.
`O=C(c1cc(C2CC2)nn1-c1ccccc1)N1CCN(c2ccc(O)cc2)CC1` gave Pf growth 48h 10µM*, RE007 growth inh 2%, SARS PLpro yeast 0% and Pf growth 96h inconclusive.
CCOc1ccc(CCNC(=O)COC(=O)c2cc(OC)c(OC)cc2[N+](=O)[O-])cc1OCC was read as Pf growth 48h 15µM*, RE007 growth inh -6%, SARS PLpro yeast 3% and Pf growth 96h inconclusive.
`CCCNC(=O)OC[C@H]1O[C@H](CCO/N=C/C[C@@H]2C=C[C@H](OC(C)=O)[C@@H](COC(C)=O)O2)C=C[C@@H]1Oc1ccc(OC)cc1` gave Pf growth 48h inconclusive, NS1 inh -36%, SARS PLpro yeast 11% and Pf growth 96h inconclusive.
Screening O=C(/C=C/c1ccc(Cl)cc1)N1CCOCC1 returned Pf growth 48h 36%, RE007 growth inh -9%, NS1 inh 27%, SARS PLpro yeast 0% and Pf growth 96h 11%.
`O=C(CSc1nc(O)c(C2CCCCC2)c(=O)[nH]1)Nc1ccccc1Cl` gave Pf growth 48h 12%, RE007 growth inh -16%, NS1 inh 25%, SARS PLpro yeast 2% and Pf growth 96h 24%.
CCOc1cc(C(=S)N2CCCC2)ccc1OCC(=O)Nc1c(C)cc(C)cc1C was read as Pf growth 48h 2.3µM*, RE007 growth inh -11%, NS1 inh 11%, SARS PLpro yeast 18% and Pf growth 96h 41%.
Screening COc1cc(/C=N\NC(=O)c2ccc(-c3ccccc3)cc2)cc(OC)c1OC(C)=O returned Pf growth 48h inconclusive, RE007 growth inh 1%, NS1 inh 3%, SARS PLpro yeast 2% and Pf growth 96h inconclusive.
Cn1c(S(=O)(=O)c2ccc([N+](=O)[O-])cc2)nc(Br)c1Br was read as Pf growth 48h inconclusive, RE007 growth inh -6%, NS1 inh -3%, SARS PLpro yeast 0% and Pf growth 96h 9.3µM*.
`COc1ccc(NC(=O)CSc2nnc(-c3cc(C)[nH]n3)n2N)cc1` gave Pf growth 48h -17%, RE007 growth inh 13%, NS1 inh -5%, SARS PLpro yeast 20% and Pf growth 96h inconclusive.
O=C(NCCOc1ccccc1Cl)c1cccc2c1C(=O)c1ccc(Cl)cc1S2(=O)=O was read as Pf growth 48h 0%, RE007 growth inh 0%, SARS PLpro yeast -5% and Pf growth 96h 38%.
Screening CCC1CCCCN1S(=O)(=O)c1ccc2[nH]c(=O)ccc2c1 (configuration not stated) returned Pf growth 48h 11%, RE007 growth inh 12%, NS1 inh 7%, SARS PLpro yeast 3% and Pf growth 96h 3.3µM*.
For COC(=O)/C=C/C(=O)N1CCN(c2ccccc2C)CC1 the results were Pf growth 48h -17%, RE007 growth inh 6%, NS1 inh -4%, SARS PLpro yeast -9% and Pf growth 96h 7.4µM*.
For COc1cc(Cl)c(NC2=CC(=O)C(=O)c3ccccc32)c(OC)c1 the results were Pf growth 48h 0.37µM*, RE007 growth inh 1%, SARS PLpro yeast -2% and Pf growth 96h inconclusive.
For COc1ccc(O)c(C(=O)c2cnc3c(c2)c(C)nn3C)c1 the results were Pf growth 48h inconclusive, RE007 growth inh -17%, NS1 inh -24%, SARS PLpro yeast -12% and Pf growth 96h inconclusive.
`COC(=O)c1c(C)[nH]c(C(=O)OCC(=O)c2c(N)n(CC(C)C)c(=O)n(C)c2=O)c1C` gave RE007 growth inh -3% and SARS PLpro yeast -3%.
Screening CCC(C)(C)n1nnnc1C(c1cccs1)N1CCCCC1 (configuration not stated) returned Pf growth 48h -16%, RE007 growth inh -10%, NS1 inh -4%, SARS PLpro yeast -1% and Pf growth 96h 8%.
For Cc1nc2cc(C)c(C)cc2s1 the results were Pf growth 48h 0%, RE007 growth inh -15%, SARS PLpro yeast 0% and Pf growth 96h inconclusive.
CCCCN(C)C(=O)C1CCCN(S(=O)(=O)c2ccc3c(c2)CC(C)N3C(=O)C2CC2)C1 (configuration not stated) was read as Pf growth 48h inconclusive, RE007 growth inh 13%, NS1 inh -16%, SARS PLpro yeast -3% and Pf growth 96h 13µM*.
For CN1C(=O)N(C)C(=O)C2(Cc3cc(NC(=O)c4ccccc4Cl)ccc3N3CCCC32)C1=O (configuration not stated) the results were Pf growth 48h inconclusive, RE007 growth inh 8%, NS1 inh 19%, SARS PLpro yeast -5% and Pf growth 96h 5.2µM*.
`Cc1cccc(NC(=O)CCNS(=O)(=O)c2ccc3[nH]c(=O)oc3c2)c1` gave Pf growth 48h 5%, RE007 growth inh -15%, NS1 inh 27%, SARS PLpro yeast 7% and Pf growth 96h inconclusive.
For O=S(=O)(c1cccc2ccccc12)N1CCC2CC1c1cc(Cl)ccc12 (configuration not stated) the results were RE007 growth inh -13%.
Cc1ccc(S(=O)(=O)NC(=O)C2(C)CCN2C(=O)CCc2ccc(Cl)cc2Cl)nc1 (configuration not stated) was read as RE007 growth inh -3%.
Screening CC(C(=O)Nc1ccc([N+](=O)[O-])cc1Cl)N1CCN(S(=O)(=O)c2cccs2)CC1 (configuration not stated) returned Pf growth 48h 12µM*, RE007 growth inh 5%, SARS PLpro yeast -2% and Pf growth 96h inconclusive.
CCN(CC)S(=O)(=O)c1ccc(OC(C)C)c(NC(=O)C2=COCCO2)c1 was read as Pf growth 48h inconclusive, RE007 growth inh 3%, SARS PLpro yeast -2% and Pf growth 96h 8.3µM*.
CCOC(=O)c1nc2c(ccc3ccccc32)cc1C was read as Pf growth 48h 39%, RE007 growth inh -17%, NS1 inh -11%, SARS PLpro yeast 0% and Pf growth 96h 44%.
`Cc1ccccc1CCNC(=O)C1CCN(S(=O)(=O)c2ccc(-n3cnnn3)cc2)CC1` gave Pf growth 48h inconclusive, RE007 growth inh -11%, NS1 inh -3%, SARS PLpro yeast -2% and Pf growth 96h 13µM*.
